Experimental data: PubChem BioAssay AID1159580 (chemical genetic matrix, 2015)
Screen size: about 5,500 compounds; about 2,000 (36%) were called active. Inconclusive results (about 18%) are left out. No stated cut-off is given here; in the data, active means normalized growth mostly below about 0.91 (no sharp cut-off); inconclusive means no clear call, values can overlap the other calls; inactive means mostly above about 0.92. This is one part of the list.

Assay: chemical genetic growth profiling, strain panel (AID 1159580);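 further: tested at 20 µM; growth read once vehicle control cultures reached saturation at 30 °C; 1 = growth at the plate median or of vehicle wells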
Details: S. cerevisiae deletion strains, growth OD

Measured: normalized growth

NC/C=C/C(=O)O
inactive: locus YAL013W, strain DEP1, stronger effect = lower value 1.02 | locus YAL021C, strain ccr4, stronger effect = lower value 0.968 | locus YAL026C, strain drs2, stronger effect = lower value 0.997 | locus YAL030W, strain snc1, stronger effect = lower value 1 | locus YAL040C, strain CLN3, stronger effect = lower value 0.998 | locus YBL061C, strain skt5, stronger effect = lower value 1.01 | locus YBR009C, strain hhf1, stronger effect = lower value 1.01 | locus YBR021W, strain FUR4, stronger effect = lower value 1.01 | locus YBR023C, strain chs3, stronger effect = lower value 1 | locus YBR171W, strain sec66, stronger effect = lower value 0.985 | locus YBR229C, strain ROT2, stronger effect = lower value 1.01 | locus YBR231C, strain swc5, stronger effect = lower value 1.02 | locus YBR279W, strain paf1, stronger effect = lower value 1.01 | locus YCL011C, strain gbp2, stronger effect = lower value 0.983 | locus YCL016C, strain dcc1, stronger effect = lower value 1.01 | locus YCL029C, strain bik1, stronger effect = lower value 1.02 | locus YCL061C, strain MRC1 (second series), stronger effect = lower value 1 | locus YCL061C, strain MRC1, stronger effect = lower value 0.987 | locus YCL069W, strain vba3, stronger effect = lower value 0.992 | locus YCR088W, strain abp1, stronger effect = lower value 0.986 | locus YDL005C, strain med2, stronger effect = lower value 1.01 | locus YDL035C, strain GPR1, stronger effect = lower value 1.04 | locus YDL040C, strain nat1, stronger effect = lower value 1 | locus YDL074C, strain BRE1, stronger effect = lower value 0.986 | locus YDL101C, strain DUN1, stronger effect = lower value 1 | locus YDL134C, strain PPH21, stronger effect = lower value 1.01 | locus YDL185W, strain tfp1, stronger effect = lower value 1.02 | locus YDL192W, strain arf1, stronger effect = lower value 1.01 | locus YDR001C, strain nth1, stronger effect = lower value 0.987 | locus YDR069C, strain doa4, stronger effect = lower value 1.03 | locus YDR101C, strain arx1, stronger effect = lower value 1.02 | locus YDR137W, strain rgp1, stronger effect = lower value 1.01 | locus YDR150W, strain NUM1, stronger effect = lower value 1.01 | locus YDR159W, strain sac3, stronger effect = lower value 1.02 | locus YDR162C, strain NBP2, stronger effect = lower value 0.986 | locus YDR195W, strain ref2 1.01 | locus YDR297W, strain sur2, stronger effect = lower value 1.01 | locus YDR318W, strain mcm21, stronger effect = lower value 1.05 | locus YDR334W, strain swr1, stronger effect = lower value 1 | locus YDR335W, strain msn5, stronger effect = lower value 1.01 | locus YDR363W, strain ESC2, stronger effect = lower value 0.999 | locus YDR388W, stronger effect = lower value 1.01 | locus YDR392W, strain spt3, stronger effect = lower value 0.965 | locus YDR502C, strain sam2, stronger effect = lower value 0.999 | locus YEL003W, strain gim4, stronger effect = lower value 0.99 | locus YEL037C, strain rad23, stronger effect = lower value 0.982 | locus YEL061C, strain CIN8 (second series), stronger effect = lower value 0.99 | locus YEL061C, strain CIN8, stronger effect = lower value 1.01 | locus YER002W, strain NOP16, stronger effect = lower value 0.975 | locus YER015W, strain faa2, stronger effect = lower value 1.01 | locus YER016W, strain bim1, stronger effect = lower value 1.02 | locus YER110C, stronger effect = lower value 1.02 | locus YER111C, strain swi4, stronger effect = lower value 0.98 | locus YER155C, strain BEM2 (second series), stronger effect = lower value 1.01 | locus YER155C, strain BEM2, stronger effect = lower value 0.999 | locus YER167W, strain BCK2, stronger effect = lower value 1.05 | locus YFR010W, strain ubp6, stronger effect = lower value 1.01 | locus YGL078C, strain dbp3, stronger effect = lower value 0.994 | locus YGL086W, strain mad1, stronger effect = lower value 1.04 | locus YGL167C, strain pmr1, stronger effect = lower value 1.01 | locus YGL173C, strain kem1, stronger effect = lower value 1.01 | locus YGL227W, strain vid30, stronger effect = lower value 0.988 | locus YGL240W, strain doc1, stronger effect = lower value 1.02 | locus YGL248W, strain PDE1, stronger effect = lower value 1.01 | locus YGL253W, strain hxk2, stronger effect = lower value 1 | locus YGR078C, strain PAC10, stronger effect = lower value 1.01 | locus YGR135W, strain pre9, stronger effect = lower value 0.996 | locus YGR229C, strain SMI1, stronger effect = lower value 1.01 | locus YGR252W, strain gcn5, stronger effect = lower value 1.03 | locus YHR013C, strain ard1, stronger effect = lower value 0.999 | locus YHR027C, strain rpn1, stronger effect = lower value 1.01 | locus YHR030C, strain SLT2, stronger effect = lower value 1.01 | locus YHR079C, strain IRE1 (second series), stronger effect = lower value 1.01 | locus YHR094C, strain hxt1, stronger effect = lower value 1.01 | locus YHR129C, strain ARP1, stronger effect = lower value 1.02 | locus YHR142W, strain chs7, stronger effect = lower value 0.975 | locus YHR200W, strain rpn10, stronger effect = lower value 1.02 | locus YIL066C, strain RNR3, stronger effect = lower value 1.02 | locus YIL073C, strain SPO22, stronger effect = lower value 1.13 | locus YIL125W, strain kgd1, stronger effect = lower value 1.01 | locus YIR030C, strain dcg1, stronger effect = lower value 1.02 | locus YJL092W, strain hpr5, stronger effect = lower value 0.984 | locus YJL095W, strain BCK1 (second series), stronger effect = lower value 1.01 | locus YJL095W, strain BCK1, stronger effect = lower value 1.03 | locus YJL115W, strain asf1, stronger effect = lower value 0.994 | locus YJL129C, strain trk1, stronger effect = lower value 0.994 | locus YJL134W, strain LCB3, stronger effect = lower value 1.01 | locus YJL154C, strain vps35, stronger effect = lower value 0.987 | locus YJL164C, strain tpk1, stronger effect = lower value 0.989 | locus YJL166W, strain qcr8, stronger effect = lower value 1.02 | locus YJL168C, strain set2, stronger effect = lower value 1 | locus YJL187C, strain SWE1 (second series), stronger effect = lower value 1.01 | locus YJL187C, strain SWE1, stronger effect = lower value 1.02
